Here are results for eight molecules from PubChem BioAssay (NCATS).

A short description of assay [1]: Quantitative High-Throughput drug screen in 47 multiple myeloma cell lines against the NCATS MIPE library collection: PCM6_Riken cell viability assay (AID 1919870). Note: nearly all actives have a fitted effect of over 30% in size. Summed up: (§1)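 ATP-based luminescence (CellTiter-Glo, 5 min RT incubation) quantified surviving cells following two days' treatment with MIPE 4.0 agents at 37 °C, 5% CO2.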
The nature of assay [2]: Quantitative High-Throughput drug screen in 47 multiple myeloma cell lines against the NCATS MIPE library collection: RPMI8226_ATCC cell viability assay (AID 1919871). Note: nearly all actives have a fitted effect of over 30% in size. In short, it runs like this:
as §1

The nature of assay [3]: Quantitative High-Throughput drug screen in 47 multiple myeloma cell lines against the NCATS MIPE library collection: OPM2_DSMZ cell viability assay (AID 1919872). Note: nearly all actives have a fitted effect of over 30% in size. In short, it runs like this: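 Approved and investigational drugs from MIPE 4.0 were added by pin tool to 500 cells per well. After 48 hours at 37C, ATP-based CellTiter-Glo luminescence indicated remaining viability.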

Assay [4] in a line: Quantitative High-Throughput drug screen in 47 multiple myeloma cell lines against the NCATS MIPE library collection: KMS11_JCRBsus cell viability assay (AID 1919873). Note: nearly all actives have a fitted effect of over 50% in size. In short, it runs like this:
as §1

Assay [5] can be described thus: Quantitative High-Throughput drug screen in 47 multiple myeloma cell lines against the NCATS MIPE library collection: KMS28BM_JCRB cell viability assay (AID 1919874). Note: nearly all actives have a fitted effect of over 35% in size. In short, it runs like this:
as §1

Results filed as inconclusive are left out. The source made the active and inactive calls. Calls come from the whole dose curve; as a rule, active = well fitted cell-killing curve with a large enough effect; inconclusive = small, poorly fitted or top-dose-only effect, or effect the other way; inactive = no such curve, though single readings can be large or run the other way.
Potency is the fitted concentration of half-maximal effect.

As for `O=C(CCCCCCC(=O)Nc1ccccc1)NO`, the Potency is 3.32 µM (active) in assay [1]; 4.69 µM (active) in assay [2]; 4.69 µM (active) in assay [3]; 2.64 µM (active) in assay [4]; 2.09 µM (active) in assay [5].
As to `COc1ccc(-c2oc3c(CC=C(C)C)c(OC4O[C@H](CO)[C@@H](O)[C@H](O)[C@@H]4O)cc(O)c3c(=O)c2OC2O[C@@H](C)[C@H](O)[C@@H](O)[C@@H]2O)cc1` (stereo not given in full), the Potency was 16.6 µM (active) in assay [1]; 20.9 µM (active) in assay [2]; 23.5 µM (active) in assay [3]; 23.5 µM (active) in assay [4]; 16.6 µM (active) in assay [5].
`CNC(=O)c1ccc2cc(C3(O)CCn4cncc43)ccc2c1` (stereo not given): the Potency result in assay [1], in assay [2], in assay [3], in assay [4] and in assay [5] was “inactive” throughout.
For `CCc1ccc(OCc2ccccc2C(=O)Nc2ccc3nc(C)cc(N)c3c2)cc1`, the Potency in assay [1] was 1.18 µM (active); in assay [2] it was 6.62 µM (active); in assay [3], 9.35 µM (active); in assay [5] it was 1.18 µM (active).
As to `CC(C)(C(=O)NCC(F)(F)C(F)(F)F)C(=O)N[C@@H]1C(=O)Nc2ccccc2-c2ccccc21`, the Potency in assay [1] was 3.32 µM (active). Besides, the Potency entry in assay [2], in assay [3] and in assay [5] was “inactive” in each case.
For the molecule `CC1(C)O[C@H]2C[C@@H]3[C@H]4CCC5=CC(=O)C=C[C@]5(C)[C@@]4(F)[C@@H](O)C[C@]3(C)[C@]2(C(=O)CO)O1`, the figures for the Potency in assay [1] and in assay [2] were 0.059 µM (active) and 0.003 µM (active), respectively. For the same molecule, the Potency entry in assay [3] and in assay [5] was “inactive” in each case.
Consider `NC(CO)(CO)CCc1ccc(Sc2cccc(OCc3ccccc3)c2)cc1Cl`, for which the Potency was 14.8 µM (active) in assay [1], 23.5 µM (active) in assay [2], 23.5 µM (active) in assay [3] and 11.8 µM (active) in assay [5].
As for `COCCOc1nc(-c2ccc(Cl)c(Cl)c2)n(-c2ccc(NC(=O)CCl)cc2)n1`, the Potency was 16.6 µM (active) in assay [1], 20.9 µM (active) in assay [2] and 16.6 µM (active) in assay [5]. In assay [3], the Potency entry is “inactive”.
